The whole screen tested about 39,000 compounds, of which about 3,300 (8.5%) were called active. The list comes from a sample in which actives are over-represented; it also holds similar structures and randomly drawn compounds.
What follows are compounds tested on HepG2 (assay: cytotoxicity call (relative viability < 0.9)). Settings: 10 µM.

| Structure (SMILES) | cytotoxicity call |
| --- | --- |
| C#CCN([C@H](/C=C/C1CC1)[C@@H](O)Cc1ccccc1)[C@@H](Cc1ccc(-n2cc(COc3ccccc3/C=C(C)/C=C/C(=O)NO)nn2)cc1)C(=O)OC | inactive |
| CC(=O)NCCCC[C@@H]1NC(=O)[C@H]2C[C@@H](C(=O)NCCCCCCN(C)C)[C@@H](c3ccc(O)cc3)N2C1=O | inactive |
| COc1ccc(S(=O)(=O)N(C)C[C@@H]2Oc3cc(-c4ccccc4OC)ccc3S(=O)(=O)N([C@H](C)CO)C[C@@H]2C)cc1 | active |
| NCCC[C@@H](N)CC(=O)NC[C@H]1NC(=O)[C@@H](CO)NC(=O)[C@@H](N)CNC(=O)[C@H]([C@H]2CCN=C(N)N2)NC(=O)C(C=NC(N)=O)NC1=O (some centres not stated) | inactive |
| C[C@H](CO)N1C[C@H](C)[C@H](CN(C)Cc2ccc(C(F)(F)F)cc2)Oc2c(NC(=O)c3ccc(-c4nccs4)cc3)cccc2C1=O | inactive |
| C[C@@H]1CN([C@H](C)CO)C(=O)Cc2cc(NC(=O)Nc3cccc4ccccc34)ccc2O[C@H]1CN(C)Cc1ccc2c(c1)OCO2 | inactive |
| C[C@H](CO)N1C[C@H](C)[C@H](CN(C)S(=O)(=O)c2cn(C)cn2)Oc2ccc(NS(=O)(=O)c3ccc(F)cc3)cc2C1=O | inactive |
| CN1C(=O)c2cc(NC(=O)C3CCOCC3)ccc2OC[C@H]2O[C@H](CC(=O)NCCc3ccncc3)CC[C@H]21 | inactive |
| CC(C)NC(=O)Nc1ccc2c(c1)C(=O)N([C@H](C)CO)C[C@H](C)[C@@H](CN(C)CC1CCCCC1)OCCCC[C@H](C)O2 | inactive |
| C[C@@H]1CCCCO[C@H](CN(C)Cc2ccccc2)[C@H](C)CN([C@@H](C)CO)C(=O)c2cc(NC(=O)Nc3ccc(F)cc3)ccc2O1 | active |
| C[C@H](CO)N1C[C@H](C)[C@H](CN(C)S(C)(=O)=O)Oc2c(cccc2N(C)C)C1=O | inactive |
| CO[C@@H]1CN(C)C(=O)c2cc(NC(C)=O)ccc2OC[C@@H](C)N(S(=O)(=O)c2cn(C)cn2)C[C@H]1C | inactive |
| C[C@@H]1CN([C@@H](C)CO)C(=O)c2cc(NS(=O)(=O)c3ccc(F)cc3)ccc2O[C@@H]1CN(C)Cc1ccc(Cl)c(Cl)c1 | inactive |
| Cc1noc(C)c1NC(=O)N(C)C[C@H]1Oc2ccc(NC(=O)c3ccncc3)cc2C(=O)N([C@H](C)CO)C[C@@H]1C | active |
| Cc1ccc(S(=O)(=O)N(C)C[C@H]2OCCCC[C@H](C)Oc3ccc(NC(=O)C4CCCCC4)cc3C(=O)N([C@@H](C)CO)C[C@H]2C)cc1 | inactive |
| COC(=O)CCC(C)C1CCC2C3CCC4CC(O)CCC4(C)C3CC(O)C12C (configuration not stated) | inactive |
| C[C@@H]1CN([C@@H](C)CO)C(=O)c2cc(C#CCN(C)C)cnc2O[C@@H]1CN(C)C(=O)CN1CCOCC1 | inactive |
| C[C@H]1CCCn2nncc2COCCNC1=O | inactive |
| C[C@@H]1CN([C@H](C)CO)C(=O)Cc2cc(NS(=O)(=O)c3ccccc3)ccc2O[C@H]1CN(C)Cc1ccc(Oc2ccccc2)cc1 | active |
| C[C@H](O)[C@H](O)[C@@H](O)[C@@H](O)/C=N/NC(=O)c1ccccn1 | inactive |
| C[C@@H]1CCCCO[C@H](CN(C)S(=O)(=O)c2ccc(Cl)cc2)[C@H](C)CN([C@H](C)CO)C(=O)c2cc(NC(=O)CCC(F)(F)F)ccc2O1 | active |

| Structure (SMILES) | cytotoxicity call |
| --- | --- |
| C[C@@H]1CN([C@@H](C)CO)S(=O)(=O)c2ccc(C#Cc3ccccc3)cc2O[C@@H]1CN(C)C(=O)CN(C)C | active |
| CN1CCN(C(=O)C[C@H]2CC[C@H]3[C@H](COc4ccc(NC(=O)c5cscn5)cc4C(=O)N3C)O2)CC1 | inactive |
| O=C(NC(Cc1cc(=O)[nH]c2ccccc12)C(=O)O)c1ccc(Cl)cc1 (configuration not stated) | active |
| C[C@@H]1CN([C@@H](C)CO)C(=O)c2cccc(NC(=O)C3CC3)c2O[C@H]1CN(C)Cc1ccc(Oc2ccccc2)cc1 | inactive |
| COc1ccc(NC(=O)N(C)C[C@@H]2OCCCC[C@@H](C)Oc3ccc(NC(=O)C4CCCCC4)cc3C(=O)N([C@@H](C)CO)C[C@H]2C)cc1 | inactive |
| COCC#Cc1cnc2c(c1)C(=O)N([C@@H](C)CO)C[C@H](C)[C@@H](CN(C)C(=O)c1cnccn1)O2 | inactive |
| C[C@H]1CN([C@@H](C)CO)C(=O)c2cccc(NS(=O)(=O)c3ccc(F)cc3)c2O[C@@H]1CN(C)S(=O)(=O)c1cccs1 | inactive |
| COc1ccc(S(=O)(=O)N(C)C[C@H]2Oc3ccc(NC(=O)CCN4CCOCC4)cc3C(=O)N([C@@H](C)CO)C[C@@H]2C)cc1 | inactive |
| C[C@@H]1CN([C@@H](C)CO)S(=O)(=O)c2ccc(-c3cccc(C(=O)N(C)C)c3)cc2O[C@@H]1CN(C)C(=O)Cc1ccccn1 | inactive |
| C[C@H]1CN([C@@H](C)CO)C(=O)Cc2cc(NC(=O)Nc3ccc(C(F)(F)F)cc3)ccc2O[C@H]1CN(C)Cc1ccc(C(=O)Nc2ccccc2N)cc1 | active |
| CN1CCN(C2=Nc3ccccc3Oc3ccc(Cl)cc32)CC1.O=C(O)CCC(=O)O | inactive |
| Cc1noc(C)c1S(=O)(=O)Nc1ccc2c(c1)C(=O)N([C@@H](C)CO)C[C@@H](C)[C@@H](CN(C)C(=O)Nc1ccc(C(F)(F)F)cc1)OCCCC[C@H](C)O2 | inactive |
| C[C@H]1CCCCO[C@H](CN(C)S(=O)(=O)c2ccc(Cl)cc2)[C@@H](C)CN([C@@H](C)CO)C(=O)c2cc(NC(=O)C3CCCCC3)ccc2O1 | inactive |
| C[C@@H]1CCCCO[C@@H](CN(C)C(=O)Nc2ccccc2)[C@H](C)CN([C@@H](C)CO)C(=O)c2cc(NC(=O)Nc3ccccc3)ccc2O1 | inactive |
| C[C@H]1CN([C@@H](C)CO)C(=O)c2cccc(NC(=O)NC3CCCCC3)c2O[C@H]1CN(C)S(=O)(=O)c1cn(C)cn1 | inactive |
| CC=C1C2C=C(C)CC1(N)c1ccc(=O)[nH]c1C2 (configuration not stated) | inactive |
| C[C@@H]1CN([C@H](C)CO)C(=O)c2cc(NC(=O)Nc3ccc(F)cc3)ccc2O[C@@H](C)CCCCO[C@@H]1CN(C)S(=O)(=O)c1ccc(F)cc1 | inactive |
| CC(C)CC#Cc1ccc2c(c1)O[C@@H](CN(C)S(=O)(=O)c1ccc(F)cc1)[C@@H](C)CN([C@H](C)CO)S2(=O)=O | inactive |
| COc1ccc(S(=O)(=O)Nc2ccc3c(c2)CC(=O)N([C@@H](C)CO)C[C@H](C)[C@@H](CN(C)Cc2ccc(-c4ccccc4)cc2)O3)cc1 | inactive |
| C[C@H]1CN([C@@H](C)CO)S(=O)(=O)c2ccc(-c3cccnc3)cc2O[C@H]1CN(C)CC1CCOCC1 | inactive |
| C[C@H]1CN([C@@H](C)CO)C(=O)Cc2cc(NS(=O)(=O)c3cccs3)ccc2O[C@H]1CN(C)S(C)(=O)=O | inactive |
